Bioassay records from PubChem.
CHO-K1 Ca ag: nonselective activator or artifact in parental CHO-K1 cells; Fluo-8 calcium fluorescence; scaled to maximal ATP response, vehicle zero; activation, % at 3 µM; 360,000 tested, 0.48% active; in the data active = activation above about 15%;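 note: untransfected CHO-K1 host cells lacking M1 receptor as counterscreen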
CHO-K1 Ca antag: M1 antagonist counterscreen hit in parental CHO-K1 cells | ATP-induced calcium, Fluo-8 fluorescence | inhibition, % at 3 µM | 360,000 tested, 0.6% active;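 active = inhibition above a per-plate cutoff, the plate's mean sample inhibition plus 3 SD, cut at about 24% in these data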
CHO-K1 Ca PAM: M1 PAM counterscreen hit in parental CHO-K1 cells. ATP EC20, Fluo-8 calcium fluorescence; 0% at ATP EC20, 100% at ATP max. activation, % at 3 µM. 360,000 tested, 0.02% active;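 active = activation above the run cutoff, the mean activation of all test compounds plus 3 SD, cut at about 40% in these data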;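 note: peak over basal fluorescence ratio in a 140 s read after ATP addition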
NTR1 agonist: agonists of human neurotensin receptor NTR1; activation, % at 20 µM; 330,000 tested, 0.17% active; NTR1-U2OS beta-arrestin-GFP spot imaging, agonist mode;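 active = activation at or above 40% of the spot to cytoplasm intensity ratio, with at least 20 cells analyzed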
Target sequence (P30989 whole entry, looked up): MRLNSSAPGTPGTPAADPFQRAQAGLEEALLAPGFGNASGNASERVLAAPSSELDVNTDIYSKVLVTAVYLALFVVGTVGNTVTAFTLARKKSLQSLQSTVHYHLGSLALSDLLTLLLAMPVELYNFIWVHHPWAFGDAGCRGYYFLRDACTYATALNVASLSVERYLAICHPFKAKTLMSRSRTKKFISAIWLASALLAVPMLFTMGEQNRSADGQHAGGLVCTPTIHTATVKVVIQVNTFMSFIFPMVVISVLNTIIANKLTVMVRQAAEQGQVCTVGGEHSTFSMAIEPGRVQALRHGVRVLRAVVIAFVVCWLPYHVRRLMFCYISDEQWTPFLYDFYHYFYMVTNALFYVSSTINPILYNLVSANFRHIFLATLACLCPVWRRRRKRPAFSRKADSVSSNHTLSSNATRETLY
ANO1 block: inhibitors of mouse TMEM16A calcium-activated chloride channel; Q8BHY3; HEK293 TMEM16A/YFP iodide influx fluorescence, ionomycin; normalized B-score (activity score, 25-100; higher = stronger inhibition) at 10 µM; 310,000 tested, 1.2% active;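 active = ratio plate-corrected score three or more library SD toward inhibition, starting fluorescence score within five deviations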;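 note: score derived from kinetic fluorescence span divided by baseline fluorescence per well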
ANO1 activ: activates or potentiates the mouse TMEM16A chloride channel | Q8BHY3 | HEK293 TMEM16A/YFP-H148Q/I152L, iodide quench fluorescence; hits give low values | 340,000 tested, 0.3% active | AID 623877 | B-score at 10 µM;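 active = fluorescence-ratio B-score plate-corrected deviation score at least 3 library SD below zero, with starting fluorescence score within 5 deviations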;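 note: channel opened by trigger with iodide after compound preincubation; score built on the fluorescence ratio of max minus min over baseline; more negative score means more quench and so TMEM16A activation or potentiation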
Of the large screens only hits and unclear results are named; the others gave an inactive call. In the library only some 2.2% were active in any assay of this set; here they are far more common.

COCC1CCCCN1C(=O)c1cc(COc2ccc3ncccc3c2)on1 (stereo not given)	CHO-K1 Ca ag 20.3, CHO-K1 Ca antag 32.9
O=C(Nc1ccc2snnc2c1)Nc1cccc2ccccc12	CHO-K1 Ca antag 29
COC(=O)[C@]12CCCCC=C1N(Cc1ccccc1)C(=O)[C@H](CC(=O)N1CCN(C(=O)c3ccco3)CC1)C2	none (no result: NTR1 agonist, ANO1 block, ANO1 activ)
CC(=O)Nc1nc(=S)ss1	none
CCCNC(=O)C1(C)CCN1C(=O)Cc1ccc(C(C)C)cc1 (stereo not given)	none (no result: NTR1 agonist, ANO1 block, ANO1 activ)
Oc1cc2c(cc1O)C1c3ccc(O)c(O)c3OCC1(O)C2 (stereo not given)	ANO1 activ -12
O=C(COc1ccccc1)NNc1c2ccccc2nc2ccccc12	none
CC(=O)OCC(=O)[C@H]1CC[C@H]2[C@@H]3CCC4=CC(=O)CC[C@]4(C)[C@H]3CC[C@]12C	ANO1 activ -5.8
CCCc1nc2c(C)cc(Br)cn2c1Cc1cccc(F)c1	none (no result: NTR1 agonist, ANO1 block, ANO1 activ)
CCCOc1ccc(F)cc1-c1cc(C(=O)NCc2cccc(Cl)c2)[nH]n1	none (no result: NTR1 agonist, ANO1 block, ANO1 activ)
Cn1c(=O)oc2cc(S(=O)(=O)N3CCCC(C(=O)NCc4cccs4)C3)ccc21 (stereo not given)	CHO-K1 Ca antag 27
COC(=O)C1CCN(C(=O)c2cc(-c3ccc(Cl)s3)nc3ccccc23)CC1	none (no result: ANO1 block)
CCC(=O)N1Cc2cc(C(=O)N(C)C)nc(-c3cccc(-c4cncnc4)c3)c2[C@@H]1CCO	none (no result: NTR1 agonist, ANO1 block, ANO1 activ)
CNc1oc(-c2ccc(Cl)cc2)nc1P(=O)(c1ccccc1)c1ccccc1	CHO-K1 Ca PAM 49
CCN(Cc1ccccc1)c1c(C(=O)O)cnc2c1cnn2C	ANO1 activ -4.8
Cc1ccc(S(=O)(=O)Oc2ccccc2-c2ccccc2)cc1	ANO1 activ -5.36 (no result: NTR1 agonist, ANO1 block)
CC1(C(=O)O)CCN1C(=O)c1cccc(OC(F)(F)F)c1 (stereo not given)	none (no result: NTR1 agonist, ANO1 block, ANO1 activ)
O=C1NC(=S)N/C1=C/c1cccc2ccccc12	none
CC(=O)NC1C(=O)N=C(SC(C)C(=O)Nc2cccc(Cl)c2)NC1=O (stereo not given)	CHO-K1 Ca ag 15.2
COc1ccc(-c2ccc(N3C(c4cc(OC)cc(OC)c4)=Cc4ccc(OC)cc4C3CC(C)=O)cc2)cc1 (stereo not given)	none (no result: NTR1 agonist, ANO1 block, ANO1 activ)
COc1ccc(S(=O)(=O)N2CCC(C(=O)N3CCc4ccccc4C3)CC2)cc1	ANO1 activ -12.1
COc1ccccc1N(Cc1ccccc1)S(=O)(=O)c1cccc(C(=O)Nc2cccc(C)n2)c1	none
O=c1cc(O)c2c(=O)n(C3CCCCC3)c3ccccc3c2o1	none
O=C1NC[C@@H](CCCCN2C[C@H](Cc3ccccc3)N(Cc3ccccc3)C(=O)C2=O)N(CC2CCCCC2)C1=O	none (no result: NTR1 agonist, ANO1 block, ANO1 activ)
O=C(CSc1nnc(CNC(=O)c2cccs2)o1)NC1CCCCC1	CHO-K1 Ca antag 25
O=C(c1cccc2c1-c1ccccc1/C2=N/O)N1CCCCC1	CHO-K1 Ca antag 24.9
CCCCn1c(=O)nc2n(-c3ccc(C)cc3)c3ccccc3cc-2c1=O	none
COc1ccc(CN2C(=O)[C@H]3Cc4c([nH]c5ccccc45)C(C)(C)N3C2=O)cc1	ANO1 block 25
Cc1cc(C)c(S(=O)(=O)NCc2ccccn2)cc1C	none
CC(Oc1ccc(Br)cc1)C(=O)Nc1ccc(S(=O)(=O)N(C)C2CCN(C)CC2)cc1 (stereo not given)	CHO-K1 Ca ag 54.9, CHO-K1 Ca antag 57.4, ANO1 activ -10.2
CCCc1c(-c2ccc(F)cc2)ncn1Cc1ccccc1OC	none (no result: NTR1 agonist, ANO1 block, ANO1 activ)
CCOC(=O)NNC1CC(=O)N(c2ccc(OC)cc2)C1=O (stereo not given)	ANO1 block 100
O=C(OCc1nnc(-c2ccccc2)o1)c1cc2ccccc2cc1O	none
COc1ccc(OCC(=O)Nc2nccs2)cc1	CHO-K1 Ca ag 17
O=C(Cn1cc(COc2ccc3ccccc3c2)nn1)NS(=O)(=O)c1cccc(OC(F)F)c1	none (no result: NTR1 agonist, ANO1 block, ANO1 activ)
Cc1ccc(S(=O)(=O)N2[C@@H](c3ccc(C(C)(C)C)cc3)C(C(=O)O)=CC[C@H]2c2cccs2)cc1	CHO-K1 Ca antag 34 (no result: ANO1 block, ANO1 activ)
CCC(Sc1nc2cc(OC)c(OC)cc2c(=O)n1Cc1ccc(OC)cc1)C(=O)NCCOC (stereo not given)	none
On1c2c(c3c4nonc4ccc31)CCCC2	ANO1 block 100 (no result: CHO-K1 Ca ag, CHO-K1 Ca antag, CHO-K1 Ca PAM, ANO1 activ)
O=c1/c(=C/c2cccc3ccccc23)sc2ncnn12	CHO-K1 Ca antag 27.5
C/C(=N\Nc1ccccn1)c1ccc(OC(F)F)cc1	CHO-K1 Ca ag 17
COc1cc(CN2CCC(C(=O)N3CCN(c4ccccc4F)CC3)CC2)cc(OC)c1O	CHO-K1 Ca antag 33.4
COc1cccc(-c2oc3c(c2C(=O)OCCN(C)C)C(O)CCC3)c1 (stereo not given)	none (no result: NTR1 agonist, ANO1 block, ANO1 activ)
COc1cc(S(=O)(=O)N2CCN(Cc3ccc4c(c3)OCO4)CC2)ccc1NC(C)=O	none (no result: ANO1 block, ANO1 activ)
O=C(Nc1ncc(Br)s1)C(Cc1ccccc1)n1cccc1 (stereo not given)	ANO1 block 100
O=C(NCCO)OC1CC2CC1[C@H]1CCCCN1C2=O (stereo not given in full)	none (no result: NTR1 agonist, ANO1 block, ANO1 activ)
CCCCn1c(N)c(N(CC(C)C)C(=O)Cc2ccc(S(=O)(=O)N3CCOCC3)s2)c(=O)[nH]c1=O	ANO1 activ -7.5 (no result: NTR1 agonist, ANO1 block)
C[C@@H]1CN([C@H](C)CO)C(=O)CCCn2nncc2CO[C@H]1CN(C)Cc1ccc2cccnc2c1	none (no result: NTR1 agonist, ANO1 block, ANO1 activ)
COc1ccc(N2C(=O)CC(NNC(=O)c3ccco3)C2=O)cc1 (stereo not given)	none
Cn1c2ccccc2c(=O)c2c(=O)n(C3CCCCC3)c(-c3ccco3)nc21	CHO-K1 Ca ag 24
OCCCCCCNc1ccc(CCO)cc1	none (no result: NTR1 agonist, ANO1 block, ANO1 activ)
Cc1cc2c(=O)n(Cc3ccco3)c(SCC(=O)c3ccc(Cl)s3)nc2s1	ANO1 block 25
Cc1nn(Cc2ccc(C(=O)NC3CCCCC3)o2)c(C)c1Br	none
CCc1ccc(NC(=O)CSc2nc3ccccc3c(=O)n2CCCC(=O)N2CCCC2)cc1	CHO-K1 Ca antag 25
CC(=O)Nc1ccc(S(=O)(=O)NCCC(=O)OCC(=O)c2cccc(Br)c2)cc1	none (no result: ANO1 block)
CC1(Cc2ccc3c(c2)OCO3)C(=O)Nc2c(Cl)ccc(Cl)c21 (stereo not given)	none (no result: NTR1 agonist, ANO1 block, ANO1 activ)
C(=C1/CCCC2=C1Nc1ncnn1C2c1ccccc1)/c1ccccc1 (stereo not given)	NTR1 agonist 72.8 (no result: CHO-K1 Ca ag, CHO-K1 Ca antag, CHO-K1 Ca PAM, ANO1 activ)
CCCCn1c(=O)nc2n(-c3ccc(Cl)cc3)c3ccccc3cc-2c1=O	CHO-K1 Ca antag 27
O=C(OCc1nnc(-c2ccccc2)o1)c1ccc2ccccc2n1	CHO-K1 Ca antag 29.5
CC(C)(C)OC(=O)NCCc1onc(-c2ccccc2F)c1C(=O)O	none (no result: NTR1 agonist, ANO1 block, ANO1 activ)
Cc1cc(C)cc(NC(=O)CSCc2nc3c(nnn3Cc3ccc(F)cc3)c(=O)[nH]2)c1	ANO1 block 25
CCCCCC[n+]1ccccc1/C=C/c1ccc(N(C)C)cc1	CHO-K1 Ca ag 36, CHO-K1 Ca antag 51 (no result: NTR1 agonist, ANO1 block, ANO1 activ)
